From PubChem BioAssay (NCI) come the findings set out here.

The panel holds about 83,000 compounds, 20% with a hit somewhere; the sample as a whole holds those more often.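 Treatment: one concentration, 48 hours, 96-well format. Scoring: percent growth, with anything below 10 considered active.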 A number with no mark means an inactive call. The source made the active and inactive calls.

Common to all, as to test: NCI-60 one-dose screen, 48 h (100 = growth as untreated, 0 = no growth, -100 = all killed)
What all share (conditions): 10 µM

For experiment [1], the system named is RPMI-8226 leukemia.
Experiment [2] has as its system OVCAR-8 ovarian.
Experiment [3] concerns OVCAR-5 ovarian.
Experiment [4] has as its system OVCAR-4 ovarian.
In experiment [5] the test system is SK-OV-3 ovarian.
Experiment [6] has as its system IGROV1 ovarian.
The subject of experiment [7] is OVCAR-3 ovarian.
Experiment [8] relates to NCI/ADR-RES ovarian.
Experiment [9] deals with T-47D breast.
In experiment [10] the test system is HS 578T breast.

Regarding `CC1(C)CCC(=NNC(N)=S)CC1`, the growth in experiment [1] was 103%; in experiment [2] it was 100%; in experiment [3] it was 109%; in experiment [4] it was 112%; in [5] it was 117%; in experiment [6] it was 116%. Besides, the growth in experiment [7] was 112%; in experiment [8], 105%; in [9] it was 95.2%.
In the case of `CSC1=NCCCC1`, the growth in [1] was 106%; in [2], 106%; in experiment [3], 112%; in experiment [4] it was 105%; in experiment [5], 108%; in [6] it was 108%. Also, the growth in experiment [7] was 110%; in [8], 118%; in experiment [9], 107%.
`Nc1nc(Nc2ccccc2)n[nH]1`: the growth in experiment [1] is 97%; in [2], 98.1%; in experiment [3] it was 103%; in experiment [4], 103%; in [5], 104%; in experiment [6] it was 97.7%. Besides, the growth in experiment [7] is 119%; in experiment [8], 96.6%; in [9], 91.7%.
As to `CCCCCCCCCCCCCCCCCC(=O)OCCCCCCC`, the growth in [1] was 96.8%; in experiment [2] it was 102%; in experiment [3], 106%; in experiment [4], 110%; in experiment [5] it was 105%; in experiment [6] it was 111%. Besides, the values for the growth in [7], in experiment [10] and in experiment [9] were 101%, 109% and 99.6%, respectively.
On to `COc1cc(-c2nc(-c3nnc(-c4ccc(F)c(Cl)c4)o3)c3ccccn23)cc(OC)c1OC`, for which the growth in [1] is 35.3%; in experiment [2] it was -28.2% (active); in experiment [3], 67.6%; in experiment [4] it was -40.4% (active); in experiment [5] it was -4.85% (active); in experiment [6], 72.9%. Further, the results for the growth in [7], in experiment [10] and in experiment [9] were 22.3%, 58.6% and 30.4%, respectively.
Turning to `Cc1cc(O)c(C(C)(C)C)cc1Sc1cc(C(C)(C)C)c(O)cc1C`, the growth in experiment [1] is 12.8%; in experiment [2] it was 73.6%; in [3], 90.4%; in experiment [4] it was 28.3%; in [5], 65.3%; in experiment [6], 39.1%. For the same compound, the results for the growth in experiment [7], in experiment [8] and in experiment [9] were 29.3%, 30.7% and 18.6%, respectively.
Consider `COc1ccc(-c2nn(-c3cccc(NC(=O)c4ccc5c(c4)OCCO5)c3)cc2-c2ccncc2)cc1Cl`, for which the growth is -11.4% (active) in [1]; 29.6% in [2]; 42.7% in experiment [3]; 49% in [4]; 25.9% in [5]; 41.5% in experiment [6]. For the same compound, the growth in experiment [7] was 4.99% (active); in experiment [8], 10.2%; in experiment [9], 19.5%.
Regarding `CCN(CCCCCCCCCCN1CC(=O)N(CCCCCCCCCCN(CC)Cc2ccccc2OC)CC1=O)Cc1ccccc1OC`, the growth is -70.2% (active) in [1]; -77.1% (active) in experiment [2]; 8.29% (active) in experiment [3]; 10.2% in experiment [4]; -38.5% (active) in experiment [5]; -66.3% (active) in experiment [6]. Moreover, the growth in [7] is -62.6% (active); in experiment [8], -32.9% (active); in experiment [9], -66.5% (active).
For the compound `CN(C)c1ccc(N=C2C=CC(=O)c3ccccc32)cc1`, the growth was 65.4% in [1]; 76.3% in experiment [2]; 88% in experiment [3]; 71.5% in experiment [4]; 95.4% in [5]; 88.6% in experiment [6]. For the same compound, the growth in [7] is 23.8%; in [8] it was 85.5%; in experiment [9], 81.3%.
`CCCCOC(=O)Oc1ccc(C(=O)Oc2ccc(OCC)cc2)cc1`: the growth is 74.6% in experiment [1]; 99.1% in [2]; 94.3% in experiment [3]; 87.9% in experiment [4]; 111% in experiment [5]; 105% in [6]. Besides, the growth in experiment [7] was 98.6%; in [10], 94.5%; in experiment [9] it was 111%.
Regarding `CCN(CC)CCCC(C)Nc1nc(-c2ccc(OC)cc2)nc2cc(Cl)ccc12` (stereo not given), the growth is 55.2% in [1]; 76.1% in experiment [2]; 65.8% in experiment [3]; 68.7% in experiment [4]; 91.4% in [5]; 44.3% in experiment [6]. Also, the growth is 69.6% in [7], 70.4% in [10] and 60.2% in [9].
On to `Cn1c([N+](=O)[O-])cnc1/C=C1\Oc2ccccc2C1=O`, for which the growth in [1] was -7.1% (active); in experiment [2], -26% (active); in experiment [3], 0.959% (active); in experiment [4] it was 10.5%; in [5], -15.9% (active); in experiment [6], -29.5% (active). Moreover, the results for the growth in experiment [7], in experiment [10] and in [9] were -21% (active), -21.8% (active) and 87.3%, respectively.
Regarding `COc1cc([C@@H]2c3cc4c(cc3C(Br)[C@H]3COC(=O)[C@H]23)OCO4)cc(OC)c1OC` (stereo not given in full), the growth in experiment [1] was -25.8% (active); in experiment [2] it was -27.5% (active); in [3], 24.7%; in experiment [4] it was 17.3%; in experiment [5], -18.4% (active); in experiment [6], -21% (active). Further, the values for the growth in experiment [7], in [8] and in experiment [9] were -81.5% (active), -45.9% (active) and 31.3%, respectively.
Turning to `CCN(CCCCCCN1CC(=O)N(CCCCCCN(CC)Cc2ccccc2OC)CC1=O)Cc1ccccc1OC`, the growth in experiment [1] is 30.3%; in experiment [2], 86.7%; in experiment [3], 68.9%; in [4], 77.1%; in experiment [5], 102%; in [6], 61.1%. In addition, the growth in experiment [7] was 59.5%; in [8], 70.9%; in [9], 90.8%.
Consider `CC(C)(C#N)Nc1ccccc1`, for which the growth in experiment [1] was 105%; in experiment [2] it was 105%; in experiment [3], 100%; in [4], 99.5%; in experiment [5] it was 106%; in experiment [6] it was 121%. Moreover, the growth is 124% in experiment [7], 105% in experiment [10] and 102% in [9].
